From PubChem BioAssay
Activity calls are given as the source filed them.

Key:
[1] = compounds binding Alexa647 anti-His antibody – biochemical, small-molecule microarray, 635 nm fluorescence, artefact control for SMM control protein annotation, primary screen (AID 1128); conditions: higher = more signal;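 further: score merges feature fluorescence with signal-to-noise for each printed compound spot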
[2] = system: Human papillomavirus type 1a E7 protein (residues 1-88); assay: HPV1a E7 small-molecule binders, primary screen, biochemical, small-molecule microarray, residues 1-88, 635 nm (AID 1129); conditions: small-molecule microarray binding, fluorescence 635 nm; higher = more signal
[3] = target: Focal adhesion kinase 1 (Homo sapiens) (UniProt Q05397); assay: PTK2 protein binding on printed compound slides – biochemical, small-molecule microarray, 635/667 nm fluorescence, BSA, DTT, primary screen (AID 1130); conditions: 635 nm fluorescence, higher = more signal;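 further: composite of spot emission at 667 nm and signal to noise over triplicate slides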
[4] = system: Fibrinogen (Alexa647-labelled); assay: Alexa647-fibrinogen binding to printed small molecules – biochemical, small-molecule microarray, 635/667 nm fluorescence, artefact control for SMM control-protein annotation, profiling panel (AID 1131); conditions: fibrinogen-A647 binding fluorescence, higher = more signal;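 further: z-score merges 667 nm fluorescence with per-spot signal-to-noise over triplicate slides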
[5] = target: Follistatin (Homo sapiens) (UniProt P19883); assay: FST protein binding to printed compounds – biochemical, small-molecule microarray, 635/667 nm fluorescence, primary screen (AID 1132); conditions: 635 nm fluorescence, higher = more signal
[6] = target: Fibroblast growth factor 2 (Homo sapiens) (UniProt P09038); assay: basic fibroblast growth factor binding to printed compounds – biochemical, small-molecule microarray, 635/667 nm fluorescence, primary screen (AID 1133); conditions: FGF2, fluorescence 635/667, higher = more signal
[7] = JC-1 mitochondrial potential readout, lung cancer cells – cell-based, A549, JC-1 fluorescence, basal, 24 h, 100 nL, profiling panel (AID 1138); conditions: higher = more signal;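 further: A549 lung adenocarcinoma cells under basal conditions with no added stimulus; test concentration not given here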
Lefty1 = Lefty1 protein binding to printed compounds – biochemical, small-molecule microarray, 635/667 nm fluorescence, primary screen (AID 1139); conditions: fluorescence 635/667, higher = more signal
[8] = system: wheat germ agglutinin (Triticum aestivum), Alexa647-labelled; assay: Alexa647-WGA lectin binding to printed small molecules – biochemical, small-molecule microarray, 635/667 nm fluorescence, artefact control for SMM control-protein annotation, profiling panel (AID 1140); conditions: WGA-A647 binding, 635 nm fluorescence, higher = more signal;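 further: score merges 667 nm feature emission with signal to noise over triplicate slides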
[9] = target: Luciferin 4-monooxygenase (Photinus pyralis) (UniProt P08659); assay: inhibition of purified Photinus pyralis luciferase – biochemical, luminescence, purified enzyme, 2006 set, primary screen (AID 1141); conditions: purified firefly luciferase, SteadyGlo luminescence, 30 min; higher = more signal, called active from +8 up or from −8 down;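 further: cell-free assay with purified firefly luciferase at 100 ng per well in PBS; test concentration not given here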
Luciferin 4-monooxygenase (Photinus pyralis), sequence (P08659 whole entry, looked up): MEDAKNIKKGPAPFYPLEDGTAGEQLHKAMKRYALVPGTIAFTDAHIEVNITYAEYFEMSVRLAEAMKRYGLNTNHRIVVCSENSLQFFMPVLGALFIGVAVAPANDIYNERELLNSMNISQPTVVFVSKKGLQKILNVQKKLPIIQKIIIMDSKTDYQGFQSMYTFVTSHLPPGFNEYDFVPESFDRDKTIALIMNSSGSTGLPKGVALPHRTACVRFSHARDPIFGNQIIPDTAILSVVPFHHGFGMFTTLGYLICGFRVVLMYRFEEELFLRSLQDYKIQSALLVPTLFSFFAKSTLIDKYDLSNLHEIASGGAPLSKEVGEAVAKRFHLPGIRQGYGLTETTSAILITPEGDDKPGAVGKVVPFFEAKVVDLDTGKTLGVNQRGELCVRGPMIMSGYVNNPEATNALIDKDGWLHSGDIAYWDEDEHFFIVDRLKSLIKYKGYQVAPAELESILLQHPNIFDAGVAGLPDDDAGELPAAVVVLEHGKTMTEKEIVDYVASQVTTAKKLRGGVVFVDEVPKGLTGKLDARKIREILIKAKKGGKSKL

Follistatin (Homo sapiens), sequence (P19883 whole entry, looked up): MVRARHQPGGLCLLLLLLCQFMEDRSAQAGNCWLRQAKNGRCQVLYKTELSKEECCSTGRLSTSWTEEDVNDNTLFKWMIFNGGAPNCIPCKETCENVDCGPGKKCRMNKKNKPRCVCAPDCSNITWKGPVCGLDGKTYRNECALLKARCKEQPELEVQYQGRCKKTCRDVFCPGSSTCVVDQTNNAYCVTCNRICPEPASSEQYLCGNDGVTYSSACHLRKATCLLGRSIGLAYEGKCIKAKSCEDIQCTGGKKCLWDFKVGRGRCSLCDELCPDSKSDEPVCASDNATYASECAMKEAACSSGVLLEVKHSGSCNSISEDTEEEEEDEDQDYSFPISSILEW
Focal adhesion kinase 1 (Homo sapiens), sequence (Q05397 whole entry, looked up): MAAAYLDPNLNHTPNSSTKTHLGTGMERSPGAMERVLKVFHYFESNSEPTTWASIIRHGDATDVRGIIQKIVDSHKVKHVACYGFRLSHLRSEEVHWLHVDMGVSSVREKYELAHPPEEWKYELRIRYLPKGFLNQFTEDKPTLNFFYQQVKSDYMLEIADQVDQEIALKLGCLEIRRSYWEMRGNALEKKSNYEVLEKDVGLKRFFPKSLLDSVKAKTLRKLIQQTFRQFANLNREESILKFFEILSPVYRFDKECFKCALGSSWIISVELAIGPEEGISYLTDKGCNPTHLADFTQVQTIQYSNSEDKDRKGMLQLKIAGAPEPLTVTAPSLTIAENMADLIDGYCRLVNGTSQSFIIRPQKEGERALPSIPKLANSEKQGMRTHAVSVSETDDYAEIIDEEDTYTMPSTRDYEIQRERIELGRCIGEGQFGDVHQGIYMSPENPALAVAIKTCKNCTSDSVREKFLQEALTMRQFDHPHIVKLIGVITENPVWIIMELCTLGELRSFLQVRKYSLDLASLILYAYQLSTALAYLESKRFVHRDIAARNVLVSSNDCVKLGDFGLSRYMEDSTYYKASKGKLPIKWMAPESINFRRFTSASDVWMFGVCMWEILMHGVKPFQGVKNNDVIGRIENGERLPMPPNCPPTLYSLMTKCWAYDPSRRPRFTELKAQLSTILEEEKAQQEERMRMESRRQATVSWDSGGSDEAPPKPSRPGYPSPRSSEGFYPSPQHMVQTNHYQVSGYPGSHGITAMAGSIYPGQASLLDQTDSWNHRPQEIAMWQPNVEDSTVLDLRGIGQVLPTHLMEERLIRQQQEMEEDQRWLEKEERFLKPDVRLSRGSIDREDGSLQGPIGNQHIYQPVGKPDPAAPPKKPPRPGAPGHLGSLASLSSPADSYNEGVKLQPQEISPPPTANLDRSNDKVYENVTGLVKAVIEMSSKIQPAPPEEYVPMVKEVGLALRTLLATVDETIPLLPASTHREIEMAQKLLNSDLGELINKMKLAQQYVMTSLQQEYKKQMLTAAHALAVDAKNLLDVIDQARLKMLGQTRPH
Fibroblast growth factor 2 (Homo sapiens), sequence (P09038 whole entry, looked up): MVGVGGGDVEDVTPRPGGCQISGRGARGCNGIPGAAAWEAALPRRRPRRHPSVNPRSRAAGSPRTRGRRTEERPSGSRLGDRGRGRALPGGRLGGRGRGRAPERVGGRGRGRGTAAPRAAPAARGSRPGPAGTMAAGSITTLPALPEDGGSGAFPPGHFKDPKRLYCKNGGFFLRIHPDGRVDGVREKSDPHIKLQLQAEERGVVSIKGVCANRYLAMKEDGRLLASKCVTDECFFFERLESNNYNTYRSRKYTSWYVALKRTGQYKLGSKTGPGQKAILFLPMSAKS

SMILES | composite z-score [1] | composite z-score [2] | composite z-score [3] | composite z-score [4] | composite z-score [5] | composite z-score [6] | z-score [7] | composite z-score (Lefty1) | composite z-score [8] | z-score [9]
O=C1C2C=CC(C(O)c3ccccn3)N(Nc3ccccc3)C2C(=O)N1c1ccccc1 (stereo not given) | 0.0213 | 0.0731 | 0.478 | 0.339 | 0.0784 | -0.424 | 0.327 | 0.144 | 1.14 | -1.08 (inactive)
Cc1ccc(-c2cccc(=O)o2)cc1 | -1.57 | -0.935 | -0.404 | -0.551 | 0.272 | 0.156 | -0.241 | -0.33 | -0.233 | -1.23 (inactive)
C=CCOC(=O)[C@@H]1[C@H]2C(=O)O[C@H](c3ccccc3)[C@H](c3ccccc3)N2[C@H](c2ccc(OCCOC(=O)[C@@H]3C[C@@H]4C(=O)N5CCC[C@H]5C(=O)N4[C@@H]3c3cccc(OCCO)c3)cc2)[C@@]12C(=O)Nc1ccc(I)cc12 | 1.16 | 1.07 | 0.468 | 0.4 | 1.43 | 1.92 | -1.17 | 1.42 | 0.504 | 1.13 (inactive)
Cc1ccc(N2C(=O)c3ccccc3[C@](C)(C(=O)NC(C)C)[C@@H]2c2ccc(CO)cc2)nc1 | -2.03 | -1.29 | -1.72 | -2.28 | -0.739 | -0.276 | 0.0388 | -2.28 | 0.654 | -1.01 (inactive)
O=C1N(CCS(=O)(=O)c2ccccc2)c2ccccc2[C@H]2OC(c3ccc(OCCCO)cc3)=N[C@@]12CCS(=O)(=O)c1ccccc1 | 3.19 | 1.21 | 0.634 | 0.943 | 1.42 | 1.74 | -1.23 | 0.589 | 0.816 | -3.3 (inactive)
COC(=O)[C@]1(Cc2ccccc2CN=[N+]=[N-])N=C(c2ccc(OCCCO)cc2)O[C@@H]1c1ccccc1 | 0.652 | -1.81 | -0.435 | 0.0713 | -0.562 | -0.782 | -0.0525 | -0.429 | 0.441 | -1.02 (inactive)
CC(C)C(CO)N1C(=O)[C@@H]2[C@H]3C(=O)OCC=C[C@H]3OC23C=CCN(CCN2CCOCC2)C(=O)[C@@H]13 (stereo not given in full) | 0.108 | -0.438 | -0.403 | 0.0835 | 0.418 | -0.328 | -0.0537 | 0.817 | -0.467 | -0.233 (inactive)
CCCNC(=O)[C@@]1(Sc2ccc(C)cc2)CC(=O)N(Cc2ccccc2)[C@@H]1c1ccc(CO)cc1I | 0.381 | 0.561 | 0.0147 | -0.122 | 1.38 | 1.16 | 0.651 | 0.427 | 0.996 | 0.0043 (inactive)
COCCCNC(=O)[C@]1(CCS(=O)(=O)c2ccccc2)N=C(c2ccc(OCCCO)cc2)O[C@@H]1c1ccccc1 | 1.85 | 1.27 | 1.57 | 0.997 | 0.892 | 1.36 | 1.3 | 0.136 | 0.455 | -1.45 (inactive)
CC(C)N1C(=O)c2ccccc2[C@](C)(C(=O)O)[C@@H]1c1ccc(CO)cc1 | 0.181 | -1.44 | -0.0258 | -1.34 | -0.509 | -0.977 | -0.359 | -0.82 | -0.36 | 0.883 (inactive)
C[C@H]1ON(c2ccccc2)[C@@H](c2ccccc2)[C@@H]1C(=O)N1C(=O)OC[C@@H]1c1ccccc1 | 0.143 | 0.718 | 0.784 | 0.894 | 1.12 | 0.986 | -0.21 | 0.5 | 0.014 | 0.422 (inactive)
